Experimental findings from PubChem BioAssay are described below.

Assay [1] in a line: hESC survival regulators, cell-based (AID 493140; call rule not given here;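 also: cells exposed to compounds for four days before counting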). The conditions noted are these: human embryonic stem cell survival screen; stronger effect = higher value.
A short description of assay [2]: liver-stage malaria parasite growth inhibition, primary screen, cell-based, HepG2, luciferase luminescence, HepG2 viability (AID 624349).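 Also: 100% = mean of DMSO negative control wells on the same plate.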 The conditions noted are these: P. berghei liver stage in HepG2, luciferase luminescence, concentration not given here; parasite load remaining: stronger effect = lower value; viability: measured here: HepG2 viability without parasites.
Assay [3] has as its target 6-phosphogluconate dehydrogenase, decarboxylating (Homo sapiens) (UniProt P52209). Description: 6PGD enzyme inhibitors, primary screen, biochemical, human, recombinant enzyme, NADPH absorbance (AID 1159550;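 active = at least 20% inhibition of 6-phosphogluconate dehydrogenase activity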). The conditions noted are these: recombinant 6PGD, NADPH absorbance 341 nm; at 10 µM; stronger effect = higher value.
Assay [4] can be described thus: differential killing of epithelial or mesenchymal cells, primary screen, imaging, PC-3E GFP, TEM4-18 mCherry, co-culture (AID 1345086;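 active = compounds killing one labelled cell type while sparing the other, by normalised counts and ratio limits, not self-fluorescent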;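 as to all read-outs here: cells exposed to compound for 72 h before imaging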;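 as to red/green cell ratio (normalised): normalised mesenchymal count divided by normalised epithelial count so high means epithelial killing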). The conditions noted are these: imaging cell counts, at 1 µM; for red/green cell ratio (normalised): actives lie on both sides, counts scaled to control wells, 1 = unselective.
The nature of assay [5]: sensitizers of A549 cells to miR-34 induction, primary screen, imaging, A549 dox-inducible miR-34, nuclei and caspase counts (AID 1347080;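 active = compounds whose cell count with miR-34 switched on is under 0.7 times the count with it off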). Conditions: A549 miR-34 inducible, Hoechst nuclei count, 48 h.
A short description of assay [6]: survival rescue of mitochondrial mutant cells in low glucose, primary screen, MELAS cybrids, Rieske KO mouse fibroblasts, CellTiter-Glo (AID 1508586;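 active = mean z-score across replicates of 1.96 or higher in either the MELAS or the Rieske mutant cell line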;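 also: z relative to plate mean and SD of compound and empty wells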).
Assay [7] addresses NAD(+) hydrolase SARM1 (Homo sapiens) (UniProt Q6SZW1). Description: SARM1 TIR NADase inhibitors, cell lysate, NAD-Glo luminescence (AID 1508614;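 active = compound whose remaining NAD level is above about 45 nM, limit read from the data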;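 also: higher remaining NAD means stronger inhibition of SARM1 NADase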). Conditions: SAM-TIR HEK293T lysate NADase, at 1 µM, stronger effect = higher value.
Assay [8] concerns the target Mitogen-activated protein kinase 7 (Homo sapiens) (UniProt Q13164). Description: ERK5 transactivation activators in reporter cells, primary screen, cell-based, HTS (AID 1508626;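 active = luciferase signal above three times the same-plate solvent-only control wells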;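 also: luciferase driven by Gal4-ERK5 fusion binding five Gal4 sites before minimal TATA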). The conditions noted are these: HeLa Gal4-ERK5 transactivation, 18 h, at 5 µM, stronger effect = higher value.
Assay [9] is described as follows: polyglutamine-triggered caspase-3 activation inhibitors, cell-based (AID 1583). Conditions: polyglutamine-induced caspase-3 activation, cell assay; stronger effect = higher value;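 tested at 10 µM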.
Assay [10] is described as follows: suppressors of polyQ aggregation in yeast, 75Q-TubU reporter (AID 1593). The conditions noted are these: Yeast 75Q polyglutamine aggregation reporter.
Assay [11] in a line: rescue of polyQ-huntingtin neuronal dysfunction in worms, whole organism, C. elegans mechanosensory neurons, N-terminal huntingtin (AID 1599). The conditions noted are these: touch response, stronger effect = higher value.
Assay [12] in a line: inhibitors of mitochondrial cytochrome c release, biochemical, purified mitochondria (AID 1603).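 Also: mouse liver mitochondria challenged with calcium chloride; signal normalized to the plate average as 100%.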 The conditions noted are these: stronger effect = lower value.
Assay [13] in a line: inhibitors of polyQ protein aggregation (AID 1604). The conditions noted are these: polyglutamine-induced protein aggregation inhibition assay; stronger effect = higher value; tested at 2.5 µM.
Assay [14] can be described thus: enhancers of glutamate uptake in motor neurons, MN-1 cell line (AID 1612).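 Also: tested at 1 µM final; 0% = mean of DMSO vehicle wells on each plate; positive means more glutamate uptake than control and negative means less.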 The conditions noted are these: MN-1 motor neuron cells, stronger effect = higher value.
Assay [15] in a line: reducers of polyQ inclusions in PC12 cells, cell-based, NGF-treated PC12, GFPQ80 (AID 1614).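 Also: lower means fewer inclusions and 0 means no inclusions at all.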 Conditions: PC12 NGF-treated GFP-polyQ80 inclusion reduction.
Assay [16] is described as follows: suppressors of polyglutamine aggregation in yeast, 75Q-TubH (AID 1616). The conditions noted are these: S. cerevisiae 75Q-TubH polyglutamine aggregation suppression; stronger effect = higher value.
The nature of assay [17]: circadian clock period modulators, cell-based, LOPAC library, luminescence reporter (AID 2774; call rule not given here;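 also: values are relative to mean of DMSO wells on each plate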). The conditions noted are these: circadian reporter cells, at 7 µM, actives lie on both sides.
In assay [18] the test system is Hepatitis C virus NS3 helicase. Description: HCV NS3 helicase inhibitors, primary screen, biochemical, fluorescence polarization, LOPAC1280 library (AID 687035; in the data active = inhibition above about 37%). Conditions: Purified HCV NS3 helicase, Cy5-dT15 ssDNA binding fluorescence polarization; stronger effect = higher value; concentration not given here. (In fluorescence polarisation assays a small probe gives low polarisation when free and higher when bound to something large.)

Assay [19] can be described thus: phospholipid biosynthesis inhibitors in animal cells, primary screen, cell-based, LOPAC library, screen 4 (AID 1347384; call rule not given here). The conditions noted are these: phospholipid biosynthesis inhibition screen, at 10 µM.
The nature of assay [20]: viability rescue of complex I mutant cybrids, primary screen, cell-based, galactose medium, ATP luminescence (AID 1645843;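 active = z-score of at least 1.8 in each of two replicates, scored against plate mean and spread of sample wells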;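 also: positive z means more ATP and so rescue of galactose-driven cybrid death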). Conditions: complex I mutant cybrid cells, 72 h, stronger effect = higher value.
Setting [21] is: measured here: epithelial PC-3E GFP cell survival.
Where [22] appears, read: measured here: mesenchymal TEM4-18 mCherry cell survival.
[23] abbreviates: stronger effect = lower value, cell number ratio, induced over uninduced.
Where [24] appears, read: measured here: relative caspase fold change +Dox/-Dox.
The mark [25] stands for this setting: measured here: total cells with miR-34 induction, stronger effect = lower value.
[26] abbreviates: measured here: total cells without miR-34 induction.
[27] abbreviates: MELAS cybrid survival, CellTiter-Glo 48 h, stronger effect = higher value.
Where [28] appears, read: Rieske KO mouse fibroblast survival, CellTiter-Glo 72 h.

Values joined by “and” are separate entries in the source; they are usually repeats but may differ in a detail not shown here. Equal entries are not always repeated. For some of these results: Measured potencies and affinities stand elsewhere. Active and inactive are the calls of the source. Rule as the data show it, unless noted: active = parasite load remaining mostly below about 12% (no sharp cut-off); inactive = mostly above about 10%.

Mitogen-activated protein kinase 7 (Homo sapiens), sequence (Q13164 whole entry, looked up, the tested form may be a part): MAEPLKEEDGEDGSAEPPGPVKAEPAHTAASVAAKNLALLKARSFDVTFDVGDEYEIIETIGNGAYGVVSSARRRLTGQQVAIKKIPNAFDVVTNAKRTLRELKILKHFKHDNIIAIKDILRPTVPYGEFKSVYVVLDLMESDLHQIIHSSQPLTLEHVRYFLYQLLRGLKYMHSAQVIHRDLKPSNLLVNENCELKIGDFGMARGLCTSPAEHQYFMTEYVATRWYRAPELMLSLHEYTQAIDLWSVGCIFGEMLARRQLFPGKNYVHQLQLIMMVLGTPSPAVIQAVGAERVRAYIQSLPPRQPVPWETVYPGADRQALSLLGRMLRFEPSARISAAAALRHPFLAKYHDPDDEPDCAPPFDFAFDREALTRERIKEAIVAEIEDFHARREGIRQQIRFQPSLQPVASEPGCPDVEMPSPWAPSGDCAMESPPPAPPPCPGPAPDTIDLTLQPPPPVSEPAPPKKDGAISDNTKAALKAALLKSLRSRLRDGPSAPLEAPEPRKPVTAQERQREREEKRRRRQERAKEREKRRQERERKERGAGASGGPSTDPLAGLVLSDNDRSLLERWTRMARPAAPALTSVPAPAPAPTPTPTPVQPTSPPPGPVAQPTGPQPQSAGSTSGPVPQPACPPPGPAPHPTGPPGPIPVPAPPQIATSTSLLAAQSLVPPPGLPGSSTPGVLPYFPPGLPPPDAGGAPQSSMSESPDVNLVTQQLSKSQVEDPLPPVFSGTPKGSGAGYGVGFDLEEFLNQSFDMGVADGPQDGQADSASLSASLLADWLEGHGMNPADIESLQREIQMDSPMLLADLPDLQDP
NAD(+) hydrolase SARM1 (Homo sapiens), sequence (Q6SZW1 whole entry, looked up, the tested form may be a part): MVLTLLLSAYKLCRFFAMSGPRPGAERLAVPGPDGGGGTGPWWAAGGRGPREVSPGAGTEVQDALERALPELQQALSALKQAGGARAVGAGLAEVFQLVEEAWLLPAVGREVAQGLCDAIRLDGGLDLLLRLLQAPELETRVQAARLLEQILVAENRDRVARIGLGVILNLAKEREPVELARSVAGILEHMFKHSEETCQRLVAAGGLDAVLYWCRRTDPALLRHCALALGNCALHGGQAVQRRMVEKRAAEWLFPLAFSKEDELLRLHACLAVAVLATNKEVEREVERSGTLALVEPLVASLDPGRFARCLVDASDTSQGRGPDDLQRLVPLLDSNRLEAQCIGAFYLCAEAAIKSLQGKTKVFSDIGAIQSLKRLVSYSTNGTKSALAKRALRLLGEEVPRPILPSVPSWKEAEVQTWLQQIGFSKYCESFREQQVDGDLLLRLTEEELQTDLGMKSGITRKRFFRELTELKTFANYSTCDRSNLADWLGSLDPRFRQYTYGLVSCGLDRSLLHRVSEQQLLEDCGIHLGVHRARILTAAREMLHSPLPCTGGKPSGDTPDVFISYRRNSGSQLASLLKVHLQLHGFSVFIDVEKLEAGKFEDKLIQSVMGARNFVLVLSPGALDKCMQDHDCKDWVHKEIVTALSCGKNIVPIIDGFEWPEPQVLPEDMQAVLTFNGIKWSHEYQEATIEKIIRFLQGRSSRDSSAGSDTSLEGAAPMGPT
6-phosphogluconate dehydrogenase, decarboxylating (Homo sapiens), sequence (P52209 whole entry, looked up): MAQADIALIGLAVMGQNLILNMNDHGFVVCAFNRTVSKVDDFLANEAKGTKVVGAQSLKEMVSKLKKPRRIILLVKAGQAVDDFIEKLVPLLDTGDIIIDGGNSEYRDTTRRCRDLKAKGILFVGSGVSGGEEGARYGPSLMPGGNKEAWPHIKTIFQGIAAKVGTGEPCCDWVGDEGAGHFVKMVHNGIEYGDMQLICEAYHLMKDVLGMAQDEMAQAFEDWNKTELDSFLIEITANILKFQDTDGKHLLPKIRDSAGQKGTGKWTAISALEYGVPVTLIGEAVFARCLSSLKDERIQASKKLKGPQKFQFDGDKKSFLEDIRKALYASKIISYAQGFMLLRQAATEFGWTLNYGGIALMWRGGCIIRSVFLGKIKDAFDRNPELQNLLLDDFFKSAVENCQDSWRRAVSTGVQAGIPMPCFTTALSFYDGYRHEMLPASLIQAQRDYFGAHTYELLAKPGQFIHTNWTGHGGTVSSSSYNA

Take `N[C@@H](Cc1cc(I)c(Oc2ccc(O)c(I)c2)c(I)c1)C(=O)O`: the survival in assay [1] is 4.58 (inactive). In addition, the parasite load remaining in assay [2] was 78.5% (inactive) and 158% (inactive) and 41% (inactive). Further, in assay [2], the viability is 96% and 73% and 101%. Further, the inhibition in assay [3] was 0.697% (inactive). Moreover, in assay [4], the red/green cell ratio (normalised) is 1.24 (inactive). Moreover, the normalised cell number in assay [4] (setting [21]) was found to be 0.91; in assay [4] (setting [22]) it was 1.14. In addition, the fold change in assay [5] (setting [23]) was 0.925 (inactive) and 0.987 (inactive); in assay [5] (setting [24]), 0.994 and 1.44. Also, the cell count in assay [5] (setting [25]) was 10000 and 11900; in assay [5] (setting [26]) it was 10800 and 12100. In addition, the z-score in assay [6] (setting [27]) was -0.576 (inactive); in assay [6] (setting [28]), -1.73. Besides, the remaining NAD in [7] was 10 nM (inactive). In addition, the luciferase signal in assay [8] is 80 AU (inactive).
For the compound `CN1CCc2cccc3c2C1Cc1ccc(O)c(O)c1-3` (stereo not drawn), the inhibition in assay [9] was 1.43%; in [18], -6% (inactive); in assay [3] it was -2.58% (inactive). Moreover, the score in assay [10] amounted to 0.79. In [11], the rescue above control stood at 3.21. In addition, the cytochrome c release ratio in [12] came out at 0.9. In addition, the inhibition of aggregation in assay [13] amounted to 85.7%. Also, the glutamate uptake change in assay [14] was 14%. The inclusion score in assay [15] came out at 2. For the same compound, the aggregation suppression score in assay [16] came out at 1.03. Besides, the period change in assay [17] was 0.35 h (inactive). Besides, the parasite load remaining in assay [2] was 9.7% (inactive) and 18.2% (inactive). Further, the viability in assay [2] is 65% and 86.9%. The red/green cell ratio (normalised) in assay [4] is 1.13 (inactive). Moreover, the figures for the normalised cell number in assay [4] (setting [21]) and in assay [4] (setting [22]) were 1.2 and 1.36, respectively. Also, the fold change is 0.965 (inactive) and 0.839 (inactive) in assay [5] (setting [23]); 2.09 and 1.99 in assay [5] (setting [24]). Besides, the cell count in assay [5] (setting [25]) was 7940 and 8770; in [5] (setting [26]) it was 8230 and 10400. Moreover, the result in assay [19] was inactive. Moreover, the z-score in assay [20] is -1.52 (inactive).
On to `CC(C)(C)NC[C@H](O)c1ccc(O)c(CO)c1`, for which the inhibition in [3] was -0.348% (inactive). The red/green cell ratio (normalised) in assay [4] is 0.77 (inactive). Further, the figures for the normalised cell number in [4] (setting [21]) and in [4] (setting [22]) were 1.2 and 0.92, respectively. The fold change is 0.873 (inactive) in assay [5] (setting [23]) and 1.01 in assay [5] (setting [24]). Also, the cell count was 7950 in [5] (setting [25]) and 9100 in assay [5] (setting [26]). For the same compound, the z-score in [6] (setting [27]) is 0.715 (inactive); in assay [6] (setting [28]), -0.611. Moreover, the remaining NAD in assay [7] is 10 nM (inactive). The luciferase signal in [8] was 112 AU (inactive).
As for `COc1cc2c(cc1OC)-c1cc3ccc(OC)c(OC)c3c[n+]1CC2`, the survival in assay [1] is 1.83 (inactive). Also, the parasite load remaining in assay [2] is 110% (inactive) and 92.2% (inactive) and 65.3% (inactive). Also, the viability in [2] is 114% and 73.3% and 79.6%. Besides, the inhibition in assay [3] is -0.646% (inactive) and 1.04% (inactive). The red/green cell ratio (normalised) in [4] is 0.85 (inactive) and 0.9 (inactive). Further, the normalised cell number in assay [4] (setting [21]) is 1.04 and 1.09; in assay [4] (setting [22]) it was 0.88 and 0.98. Also, the fold change is 0.898 (inactive) and 1 (inactive) in assay [5] (setting [23]); 1.49 and 0.581 in [5] (setting [24]). The cell count is 8980 and 7680 in [5] (setting [25]); 9990 and 7660 in assay [5] (setting [26]). Moreover, the z-score in [6] (setting [27]) is -0.0781 (inactive); in [6] (setting [28]) it was 0.0197. Moreover, in [8], the luciferase signal was 352 AU (active).
Regarding `O=c1cc(-c2ccccc2)oc2c(O)c(O)ccc12`, the inhibition in assay [9] is 17.3%; in assay [3], -53.2% (inactive). Besides, the score in assay [10] worked out at 0.23. Further, the rescue above control in [11] is -0.88. Moreover, in assay [12], the cytochrome c release ratio is 0.65. The compound further returned an inhibition of aggregation in assay [13] of 81.7%. The glutamate uptake change in [14] stood at 0.12%. The same compound gave an inclusion score in [15] of 1.5. The compound also showed an aggregation suppression score in assay [16] of 0.00444. The red/green cell ratio (normalised) in assay [4] was 0.99 (inactive). The normalised cell number in [4] (setting [21]) stood at 0.99; in assay [4] (setting [22]), 0.98. Also, the fold change was 1.65 (inactive) in assay [5] (setting [23]) and 0.979 in [5] (setting [24]). Further, the results for the cell count in assay [5] (setting [25]) and in assay [5] (setting [26]) were 3960 and 2390, respectively. Also, the result in assay [19] was inactive. Further, the luciferase signal in [8] is 32 AU (inactive). Moreover, in assay [20], the z-score was -0.44 (inactive).
Turning to `CN1CCc2c(c3ccccc3n2Cc2ccccc2)C1`, the inhibition in assay [9] is 13.5%; in assay [3] it was 10.8% (inactive). This compound displayed a score in assay [10] of 1.36. Also, in [11], the rescue above control was -5.3. The cytochrome c release ratio in assay [12] is 1.12. Further, the inhibition of aggregation in [13] is 26.7%. Also, the glutamate uptake change in assay [14] is -0.3%. The aggregation suppression score in [16] stood at 1.16. Further, in [1], the survival is 3.25 (inactive). In [2], the parasite load remaining is 52.3% (inactive) and 141% (inactive) and 69.3% (inactive). Also, the viability in assay [2] was 99% and 73.4% and 70.8%. Moreover, the red/green cell ratio (normalised) in [4] was 0.9 (inactive). Moreover, the normalised cell number worked out at 0.92 in [4] (setting [21]) and 0.82 in assay [4] (setting [22]). The fold change was 0.847 (inactive) in assay [5] (setting [23]) and 1.16 in [5] (setting [24]). Moreover, the cell count is 8940 in assay [5] (setting [25]) and 10600 in [5] (setting [26]). The z-score in assay [6] (setting [27]) is 0.038 (inactive); in assay [6] (setting [28]) it was 0.0579. In assay [7], the remaining NAD was 10 nM (inactive).

In general, viability refers to a read-out of living cells in per cent, often relative to untreated cells. Broadly, the inhibition is the change of the read-out against control, counted positive when it falls.
